Source: PubChem BioAssay (EPA / NIEHS)
Inconclusive results are not listed. Some compounds were tested as several samples or in several runs, with calls that do not always agree. Activity calls are given as the source filed them. The calls were made as follows, unless noted: active = hit-call score of the fitted dose curve at least 0.9, where 1 is the maximum; inactive = score below 0.9.

How the values were obtained:
[1] = target: Retinoic acid receptor RXR-alpha (Homo sapiens) (UniProt P19793); assay: OT_NURR1_NURR1RXRa_1440: Odyssey Thera (OT) 24-hour HEK293T Protein Complementation Assay for Nurr1/retinoid X receptor (RXR) (AID 2283386; active = hit-call score of the fitted dose curve at least 0.9, where 1 is the maximum)
In short: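 Fluorescence PCA read-out; HEK293T; 24 h post-dose; bait/prey fused to reporter fragments; gain-of-signal fit vs DMSO negative control.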

[2] = target: Peroxisome proliferator-activated receptor gamma (Homo sapiens) (UniProt P37231); assay: OT_PPARg_PPARgSRC1_0480: Odyssey Thera (OT) 8-hour Protein-Complementation Assay for Peroxisome Proliferator-activated Receptor Gamma / SRC-1 Co-activator (AID 2283387; active = hit-call score of the fitted dose curve at least 0.9, where 1 is the maximum;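 also: nuclear to cytoplasmic split Venus YFP fluorescence ratio reporting PPARg SRC-1 interaction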)
In short: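 Read-out: 488 nm N/C fluorescence ratio from complemented Venus YFP fragments, ≥350 cells per image, gain-of-signal fitted against DMSO baseline. Fusions of PPARg/SRC-1 with IFP1/IFP2 expressed transiently in HEK293T; compounds applied 8 h.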

[3] = target: Peroxisome proliferator-activated receptor gamma (Homo sapiens) (UniProt P37231); assay: OT_PPARg_PPARgSRC1_1440: Odyssey Thera (OT) 24-hour Protein-Complementation Assay for Peroxisome Proliferator-activated Receptor Gamma/ SRC-1 Co-activator (AID 2283388; active = hit-call score of the fitted dose curve at least 0.9, where 1 is the maximum;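 also: nuclear to cytoplasmic ratio of reconstituted Venus YFP fluorescence in fixed imaged cells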)
In short: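 Cells carrying the PPARg/SRC-1 fragment-complementation reporter receive compound for 24 hours, are fixed and counterstained with Draq5, then imaged. Increased nuclear relative to cytoplasmic YFP fluorescence above DMSO baseline indicates binding activity.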

[4] = CEETOX_H295R_11DCORT: CeeTox H295R High-throughput Steroidogenesis Assay for 11-Deoxycortisol (11DCORT) (AID 2283432); conditions: actives raise or lower the signal;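 as to AC50: 11-deoxycortisol secreted into the medium measured by LC-MS/MS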
In short: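 H295R cells; 10 uM forskolin prestim 48 h; compound in 0.1% DMSO 48 h; media extracted with MTBE; 11-deoxycortisol by LC-MS/MS, 7-point standard curve; gain/loss vs DMSO baseline; viability by MTT in same wells.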

[5] = CEETOX_H295R_OHPREG: CeeTox H295R High-throughput Steroidogenesis Assay for OH-Pregnenolone (OHPREG) (AID 2283434); conditions: actives raise or lower the signal
In short: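 H295R, 10 uM forskolin pre-stim 48 h; test chemical 48 h, 0.1% DMSO final. MTBE extraction, reverse-phase C18 HPLC-ESI+ MS/MS of medium. Gain/loss vs DMSO; viability by MTT in same wells.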

[6] = CEETOX_H295R_OHPROG: CeeTox H295R High-throughput Steroidogenesis Assay for OH-Progesterone (OHPROG) (AID 2283435); conditions: actives raise or lower the signal;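 as to AC50: 17alpha-hydroxyprogesterone secreted into medium measured by HPLC-MS/MS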
In short: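 HPLC-MS/MS quantification of 17alpha-hydroxyprogesterone secreted by H295R cells after 48 h chemical exposure, following 48 h 10 uM forskolin prestimulation. Gain or loss of signal fitted relative to DMSO. Viability checked by MTT in the same wells.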

[7] = CEETOX_H295R_CORTIC: CeeTox H295R High-throughput Steroidogenesis Assay for Corticosterone (CORTIC) (AID 2283437); conditions: actives raise or lower the signal;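 also: corticosterone secreted into medium quantified by mass spectrometry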
In short: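 48 h forskolin (10 uM) prestim, then 48 h chemical exposure, final DMSO 0.1%. Readout: corticosterone in medium by LC-MS/MS after MTBE extraction. Gain/loss fit vs DMSO; MTT viability in same wells.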

[8] = CEETOX_H295R_CORTISOL: CeeTox H295R High-throughput Steroidogenesis Assay for Cortisol (AID 2283438); conditions: actives raise or lower the signal;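 also: cortisol secreted into medium quantified by LC-MS/MS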
In short: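 Read-out: cortisol in culture medium by reverse-phase C18 HPLC with ESI-positive tandem MS, after MTBE liquid-liquid extraction. Cells: human adrenal H295R, forskolin-primed (10 uM, 48 h) before 48 h chemical exposure in 0.1% DMSO.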

[9] = CEETOX_H295R_DOC: CeeTox H295R High-throughput Steroidogenesis Assay for DOC (AID 2283439); conditions: actives raise or lower the signal
In short: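 Human adrenocortical H295R cells, passages up to 10, received 10 uM forskolin for 48 h before chemical addition. After another 48 h exposure in 0.1% DMSO, secreted DOC was measured by LC-MS/MS, with gain or loss fitted against DMSO controls.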

[10] = CEETOX_H295R_PROG: CeeTox H295R High-throughput Steroidogenesis Assay for Progesterone (PROG) (AID 2283442); conditions: actives raise or lower the signal
In short: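 Measured analyte is progesterone secreted by H295R cells at 48 h of chemical treatment, following 10 uM forskolin priming. Quantitation used HPLC-MS/MS against a 7-point standard curve; cytotoxicity was checked by MTT absorbance.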

[11] = read-out: Tumor necrosis factor receptor superfamily member 6 (Homo sapiens) (UniProt P25445); assay: LTEA_HepaRG_FAS: Life Technologies and Expression Analysis (LTEA) Assay for Fas cell surface death receptor (FAS) using HepaRG (AID 2283447); conditions: mRNA level, 48 h; actives raise or lower the signal
In short: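 Differentiated HepaRG cells in serum-free induction medium were exposed 48 h to 8 half-log concentrations up to 100 uM in 0.5% DMSO, in duplicate. FAS mRNA was measured by qRT-PCR normalised to ACTB, GAPDH and POLR2A; bidirectional fit versus DMSO.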

[12] = read-out: Fatty acid synthase (Homo sapiens) (UniProt P49327); assay: LTEA_HepaRG_FASN: Life Technologies and Expression Analysis (LTEA) Assay for Fatty Acid Synthase (FASN) using HepaRG (AID 2283448); conditions: mRNA level, 48 h; actives raise or lower the signal;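 as to AC50: differentiated human HepaRG liver cells in serum-free induction medium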
In short: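 HepaRG, 48 h exposure, 8-pt half-log series top 100 uM, 0.5% DMSO vehicle, duplicates. Readout: FASN transcript by Fluidigm qRT-PCR; housekeeping-normalized; bidirectional curve fit vs DMSO baseline.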

[13] = read-out: Cyclin D2 (CCND2), CCND2 (gene 894); assay: LTEA_HepaRG_CCND2: Life Technologies and Expression Analysis (LTEA) Assay for Cyclin D2 (CCND2) using HepaRG (AID 2283449); conditions: mRNA level, 48 h; actives raise or lower the signal;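 also: CCND2 transcript measured by TaqMan qRT-PCR and normalised to three housekeeping genes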
In short: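 HepaRG, 48 h dosing, 8-pt half-log curve from 100 uM, 0.5% DMSO; duplicate wells. Readout: CCND2 transcript by microfluidic qRT-PCR, housekeeping-normalised; bidirectional fit vs DMSO baseline.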

[14] = read-out: Cyclin Dependent Kinase Inhibitor 1A (CDKN1A), CDKN1A (gene 1026); assay: LTEA_HepaRG_CDKN1A: Life Technologies and Expression Analysis (LTEA) Assay for Cyclin Dependent Kinase Inhibitor 1A (CDKN1A) using HepaRG (AID 2283450); conditions: mRNA level, 48 h; actives raise or lower the signal
In short: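 Gain or loss of CDKN1A transcript is scored by bidirectional fitting against 0.5% DMSO vehicle. Human HepaRG cultures receive chemicals for 48 h across an 8-point series peaking at 100 uM; expression comes from qRT-PCR.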

[15] = read-out: Cyclin D1 (CCND1), CCND1 (gene 595); assay: LTEA_HepaRG_CCND1: Life Technologies and Expression Analysis (LTEA) Assay for Cyclin D1 (CCND1) using HepaRG (AID 2283451); conditions: mRNA level, 48 h; actives raise or lower the signal;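 as to AC50: differentiated human HepaRG liver cells in serum-free induction medium; TaqMan qRT-PCR transcript level normalised to ACTB GAPDH and POLR2A housekeeping genes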
In short: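 Expression change is measured by qRT-PCR in HepaRG cells after 48 h treatment across eight concentrations topping at 100 uM, with duplicate wells and DMSO (0.5%) serving as baseline for bidirectional fitting.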

[16] = read-out: catalase (CAT), CAT (gene 847); assay: LTEA_HepaRG_CAT: Life Technologies and Expression Analysis (LTEA) Assay for catalase (CAT) using HepaRG (AID 2283452); conditions: mRNA level, 48 h; actives raise or lower the signal;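 as to AC50: TaqMan qRT-PCR signal normalized to ACTB GAPDH and POLR2A housekeeping genes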
In short: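 HepaRG cells in serum-free induction medium, 0.5% DMSO vehicle, exposed 48 h in duplicate over 8 half-log concentrations from 100 uM. CAT mRNA measured by qRT-PCR, normalized to ACTB, GAPDH, POLR2A; bidirectional fit versus DMSO.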

[17] = read-out: flavin-containing dimethylaniline monooxygenases 3 (FMO3), FMO3 (gene 2328); assay: LTEA_HepaRG_FMO3: Life Technologies and Expression Analysis (LTEA) Assay for flavin-containing dimethylaniline monooxygenases 3 (FMO3) using HepaRG (AID 2283453); conditions: mRNA level, 48 h; actives raise or lower the signal;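 as to AC50: differentiated human HepaRG liver cells in serum-free induction medium; FMO3 transcript by TaqMan qRT-PCR normalized to ACTB GAPDH and POLR2A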
In short: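 Eight-point concentration-response in serum-free HepaRG cultures (top 100 uM, 0.5% DMSO, 48 h). Read-out: FMO3 mRNA level normalized to three endogenous control genes, fitted bidirectionally versus vehicle.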

Measured: AC50

Chain of Fatty acid synthase (Homo sapiens) (P49327 whole entry, looked up): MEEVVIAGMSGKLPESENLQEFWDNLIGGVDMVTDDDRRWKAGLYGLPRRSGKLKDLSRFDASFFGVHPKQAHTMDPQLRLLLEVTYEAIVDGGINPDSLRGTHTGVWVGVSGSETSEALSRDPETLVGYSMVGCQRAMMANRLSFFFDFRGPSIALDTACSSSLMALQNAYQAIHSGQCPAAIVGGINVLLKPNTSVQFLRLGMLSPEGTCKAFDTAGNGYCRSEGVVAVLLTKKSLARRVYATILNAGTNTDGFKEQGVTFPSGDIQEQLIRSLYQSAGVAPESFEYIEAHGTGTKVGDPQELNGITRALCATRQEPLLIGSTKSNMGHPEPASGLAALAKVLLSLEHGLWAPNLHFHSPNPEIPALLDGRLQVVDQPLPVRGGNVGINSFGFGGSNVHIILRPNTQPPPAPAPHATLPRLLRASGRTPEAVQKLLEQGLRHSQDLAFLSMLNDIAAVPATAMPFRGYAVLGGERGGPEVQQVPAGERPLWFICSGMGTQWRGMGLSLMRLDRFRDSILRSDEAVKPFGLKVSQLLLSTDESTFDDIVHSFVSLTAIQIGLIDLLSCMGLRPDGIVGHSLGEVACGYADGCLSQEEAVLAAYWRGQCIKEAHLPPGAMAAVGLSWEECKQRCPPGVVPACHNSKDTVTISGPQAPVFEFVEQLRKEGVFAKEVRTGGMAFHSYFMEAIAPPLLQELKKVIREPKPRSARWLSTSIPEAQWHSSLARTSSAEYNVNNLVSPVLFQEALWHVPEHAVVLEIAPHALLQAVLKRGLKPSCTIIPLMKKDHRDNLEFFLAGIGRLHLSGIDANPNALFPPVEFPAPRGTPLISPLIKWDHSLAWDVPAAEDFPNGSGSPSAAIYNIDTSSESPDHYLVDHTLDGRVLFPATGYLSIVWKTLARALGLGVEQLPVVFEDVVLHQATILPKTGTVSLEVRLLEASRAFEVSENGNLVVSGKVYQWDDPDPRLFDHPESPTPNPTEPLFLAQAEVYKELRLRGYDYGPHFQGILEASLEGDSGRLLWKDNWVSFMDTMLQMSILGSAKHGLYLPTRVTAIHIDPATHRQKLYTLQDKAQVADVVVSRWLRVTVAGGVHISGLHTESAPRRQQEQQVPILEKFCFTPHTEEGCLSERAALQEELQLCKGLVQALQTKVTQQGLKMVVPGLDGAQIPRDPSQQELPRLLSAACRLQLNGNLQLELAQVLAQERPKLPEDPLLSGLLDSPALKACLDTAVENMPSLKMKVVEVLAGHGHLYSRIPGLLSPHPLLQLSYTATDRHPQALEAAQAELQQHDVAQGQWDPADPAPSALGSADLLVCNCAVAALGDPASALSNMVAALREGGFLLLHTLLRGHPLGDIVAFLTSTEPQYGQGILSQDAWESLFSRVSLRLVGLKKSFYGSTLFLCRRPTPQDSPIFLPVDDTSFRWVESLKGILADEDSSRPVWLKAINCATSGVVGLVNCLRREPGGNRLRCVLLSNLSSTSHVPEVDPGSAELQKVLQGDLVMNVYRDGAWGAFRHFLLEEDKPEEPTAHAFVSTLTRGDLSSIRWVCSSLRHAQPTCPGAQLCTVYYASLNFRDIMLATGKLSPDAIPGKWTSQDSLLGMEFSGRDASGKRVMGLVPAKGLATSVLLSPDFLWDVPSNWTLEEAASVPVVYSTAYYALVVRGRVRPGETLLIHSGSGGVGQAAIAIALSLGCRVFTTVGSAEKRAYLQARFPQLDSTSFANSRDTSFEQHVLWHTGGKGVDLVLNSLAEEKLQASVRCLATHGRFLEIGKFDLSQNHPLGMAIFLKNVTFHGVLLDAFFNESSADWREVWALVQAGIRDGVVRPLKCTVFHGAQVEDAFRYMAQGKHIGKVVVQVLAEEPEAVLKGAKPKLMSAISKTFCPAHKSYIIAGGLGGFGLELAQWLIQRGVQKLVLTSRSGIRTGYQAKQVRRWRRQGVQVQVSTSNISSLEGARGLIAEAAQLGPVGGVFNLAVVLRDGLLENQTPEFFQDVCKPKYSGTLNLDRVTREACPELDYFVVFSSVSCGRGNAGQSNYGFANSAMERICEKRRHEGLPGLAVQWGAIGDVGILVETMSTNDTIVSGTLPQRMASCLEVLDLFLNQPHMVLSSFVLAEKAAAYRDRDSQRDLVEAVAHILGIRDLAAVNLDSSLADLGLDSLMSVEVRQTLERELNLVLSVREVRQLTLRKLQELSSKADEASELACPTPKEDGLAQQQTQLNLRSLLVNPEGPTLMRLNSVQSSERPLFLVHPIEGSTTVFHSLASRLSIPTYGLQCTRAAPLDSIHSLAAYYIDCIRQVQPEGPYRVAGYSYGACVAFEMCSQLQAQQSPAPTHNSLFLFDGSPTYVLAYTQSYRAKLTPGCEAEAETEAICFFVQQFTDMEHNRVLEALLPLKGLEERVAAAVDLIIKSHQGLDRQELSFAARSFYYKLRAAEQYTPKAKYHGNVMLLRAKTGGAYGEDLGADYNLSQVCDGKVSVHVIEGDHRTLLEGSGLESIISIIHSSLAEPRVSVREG
Chain of Peroxisome proliferator-activated receptor gamma (Homo sapiens) (P37231 whole entry, looked up, the tested form may be a part): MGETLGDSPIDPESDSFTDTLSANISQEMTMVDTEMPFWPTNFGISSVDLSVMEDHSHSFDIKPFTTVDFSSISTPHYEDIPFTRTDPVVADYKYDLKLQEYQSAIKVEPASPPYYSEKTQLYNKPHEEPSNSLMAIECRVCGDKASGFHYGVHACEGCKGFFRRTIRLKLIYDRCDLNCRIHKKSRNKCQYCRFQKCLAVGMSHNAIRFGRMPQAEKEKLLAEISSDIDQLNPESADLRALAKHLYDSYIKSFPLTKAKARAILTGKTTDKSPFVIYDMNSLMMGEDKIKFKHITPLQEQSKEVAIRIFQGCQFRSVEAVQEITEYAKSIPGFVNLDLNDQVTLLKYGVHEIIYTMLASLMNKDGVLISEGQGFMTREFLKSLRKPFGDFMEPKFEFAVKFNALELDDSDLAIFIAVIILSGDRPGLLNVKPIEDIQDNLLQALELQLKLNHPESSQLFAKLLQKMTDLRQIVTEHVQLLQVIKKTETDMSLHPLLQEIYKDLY
Chain of Retinoic acid receptor RXR-alpha (Homo sapiens) (P19793 whole entry, looked up, the tested form may be a part): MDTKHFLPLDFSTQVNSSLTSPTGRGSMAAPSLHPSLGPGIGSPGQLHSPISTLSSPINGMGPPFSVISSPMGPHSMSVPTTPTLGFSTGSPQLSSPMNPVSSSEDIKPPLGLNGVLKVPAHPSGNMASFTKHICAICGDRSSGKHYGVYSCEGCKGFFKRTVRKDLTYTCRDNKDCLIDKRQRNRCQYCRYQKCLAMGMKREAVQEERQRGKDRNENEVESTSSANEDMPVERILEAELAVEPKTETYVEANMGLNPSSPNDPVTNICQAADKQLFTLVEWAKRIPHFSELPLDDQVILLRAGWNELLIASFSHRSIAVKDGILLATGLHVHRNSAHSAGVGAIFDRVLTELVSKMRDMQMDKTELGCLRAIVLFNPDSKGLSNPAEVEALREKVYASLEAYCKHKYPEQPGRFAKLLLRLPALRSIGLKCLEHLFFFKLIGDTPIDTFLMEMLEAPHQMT

CNc1cnn(-c2cccc(C(F)(F)F)c2)c(=O)c1Cl
active: [4] 11.5 µM | [12] 18 µM | [17] 38.8 µM
inactive: all other assays above

CCOP(=S)(OCC)OC(Cl)C(Cl)(Cl)Cl (stereo not given)
inactive: [1] | [2] | [3] | [11] | [12] | [13] | [14] | [15] | [16]

O=[N+]([O-])c1cc(C(F)(F)F)c(Cl)c([N+](=O)[O-])c1Nc1ncc(C(F)(F)F)cc1Cl
active: [1] 0.641 µM | [12] 50 µM | [15] 14.8 µM | [16] 29.2 µM
inactive: [2] | [3] | [11] | [13] | [14]

CC(C)N(C(=O)SCC(Cl)=C(Cl)Cl)C(C)C
inactive: [1] | [12] | [13] | [14] | [15] | [16]
active: [1] 77.9 µM

CCCCOC(=O)[C@@H](C)Oc1ccc(Oc2ccc(C#N)cc2F)cc1
inactive: [1] | [2] | [3] | [12] | [13] | [14] | [15] | [16]

Cc1nn(-c2cc(NS(C)(=O)=O)c(Cl)cc2Cl)c(=O)n1C(F)F
inactive: [1] | [2] | [3] | [11] | [12] | [14] | [15] | [16] | [17]

CCOP(=O)(SC(C)CC)N1CCSC1=O (stereo not given)
inactive: [1] | [2] | [3] | [12] | [14] | [15] | [16] | [17]

CC(Oc1cccc(Cl)c1)C(=O)O (stereo not given)
inactive: [1] | [2] | [3] | [11] | [12] | [14] | [15] | [16]

COP(=O)(OC)OC(Br)C(Cl)(Cl)Br (stereo not given)
inactive: [1] | [2] | [3] | [12] | [13] | [14] | [15] | [16] | [17]

CCOP(=S)(OCC)SCCSCC
inactive: [2] | [3] | [11] | [12] | [13] | [14] | [15] | [16]

Nc1c(Cl)cc([N+](=O)[O-])cc1Cl
active: [12] 16.9 µM | [15] 50 µM | [16] 41.4 µM | [17] 50 µM
inactive: [1] | [2] | [3] | [13] | [14]

CSc1nnc(C(C)(C)C)c(=O)n1N
not listed: [2] | [3] | [11] | [17]
inactive: all other assays above

CCc1cccc(CC)c1N(COC)C(=O)CCl
active: [1] 0.714 µM
inactive: [2] | [3] | [12] | [13] | [14] | [15] | [16]

COP(=O)(OC)SCn1c(=O)oc2cc(Cl)cnc21
active: [15] 78.5 µM
inactive: [2] | [3] | [12] | [13] | [14] | [16] | [17]

C[N+]1(C)CCCCC1
inactive: [1] | [2] | [3] | [12] | [13] | [14] | [15] | [16] | [17]

CCCOc1nn(C(=O)NS(=O)(=O)c2ccccc2C(=O)OC)c(=O)n1C
inactive: [1] | [2] | [3] | [11] | [12] | [14] | [15] | [16] | [17]
active: [13] 67.7 µM

CNC(=O)Oc1cccc2c1OC(C)(C)O2
active: [6] 30.9 µM | [10] 4.74 µM
not listed: [1] | [13]
inactive: all other assays above

O=c1ccc(=O)[nH][nH]1
inactive: [1] | [2] | [3] | [12] | [13] | [14] | [15] | [16] | [17]

CCOP(=S)(OCC)Oc1cc(C)nc(C(C)C)n1
active: [4] 50 µM | [6] 6.6 µM | [7] 36.6 µM | [8] 50 µM | [10] 26 µM
not listed: [1] | [11] | [13]
inactive: all other assays above

N#CSCSC#N
active: [12] 64.6 µM | [16] 74.9 µM
inactive: [2] | [3] | [11] | [13] | [14] | [15]
